High-throughput results from PubChem.
In the library only some 4.1% were active in any assay of this set; here they are far more common.
Sm TGR inh: S. mansoni TGR enzyme inhibition; Q962Y6; purified TGR, DTNB reduction, TNB absorbance 405 nm; Potency, µM (series often up to 114 µM), inactives show at the highest dose activity change, negative = inhibition, actives largely listed as inhibitors; actives 3% (n = 360,000); AID 485364; note: nearly all actives have a fitted effect of over 60% in size
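Kinetic colorimetric format: TGR-catalysed, NADPH-driven DTNB reduction monitored via TNB absorbance. Enzyme dispensed at 20 nM; compound exposure 15 min at room temperature before reaction start.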
AmpC inh no detg: inhibitors of E. coli AmpC beta-lactamase without detergent; P00811; AID 485341; actives 0.52% (n = 330,000); AmpC nitrocefin hydrolysis, absorbance 480 nm, 0.0001% Triton; Potency, µM (doses to about 57.1 µM), for inactives: at the highest dose activity change, negative = inhibition, usual class: inhibitors;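 note: plate controls were no compound for no effect and no enzyme for full effect; nearly all actives have a fitted effect of over 20% in size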
Target sequence (P00811 whole entry, looked up): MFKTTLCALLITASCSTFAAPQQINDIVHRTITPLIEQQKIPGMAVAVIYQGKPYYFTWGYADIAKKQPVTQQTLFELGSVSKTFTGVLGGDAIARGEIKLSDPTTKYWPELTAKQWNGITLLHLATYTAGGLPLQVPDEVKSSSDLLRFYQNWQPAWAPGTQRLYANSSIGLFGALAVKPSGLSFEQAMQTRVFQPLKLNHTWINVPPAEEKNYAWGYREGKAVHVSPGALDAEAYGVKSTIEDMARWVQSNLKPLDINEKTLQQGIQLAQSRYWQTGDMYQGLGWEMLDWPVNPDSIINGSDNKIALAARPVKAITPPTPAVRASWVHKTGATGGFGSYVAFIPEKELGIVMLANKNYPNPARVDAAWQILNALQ
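AmpC (5.3 nM in the dispensed reagent) in 20 mM phosphate pH 7.0 with 0.01% (detergent screen) or 0.0001% Triton X-100 was preincubated with compounds for 15 min at room temperature. Nitrocefin was then added from an 800 uM solution, and hydrolysis was followed at 480 nm.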
AMA1-RON2 inh: inhibitors of Plasmodium falciparum AMA1-RON2 interaction; AlphaScreen AMA1-biotinylated RON2 peptide binding; Potency, µM (doses to about 58.2 µM), for inactives: at the highest dose activity change, negative = inhibition, most hits filed as inhibitors; actives 0.2% (n = 360,000);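 note: 0% = vehicle wells and -100% = peptide control; nearly all actives have a fitted effect of over 45% in size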
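AMA1 (3D7) with his tag at 25 nM final met compounds first, then biotinylated RON2 peptide at 25 nM; detection used donor plus acceptor beads, 10 µg/mL apiece, read by AlphaScreen after 30 min at room temperature.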
AmpC inh detg: blocks E. coli AmpC beta-lactamase in detergent assay; P00811; AmpC hydrolysis of nitrocefin, absorbance 480 nm, 0.01% Triton; Potency, µM (series often up to 114 µM), inactives show top-dose activity change, negative = inhibition, usual class: inhibitors; actives 0.041% (n = 370,000);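 note: 0% = no-compound wells and -100% = no-enzyme wells; nearly all actives have a fitted effect of over 25% in size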
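AmpC (5.3 nM in the dispensed reagent) in 20 mM phosphate pH 7.0 with 0.01% (detergent screen) or 0.0001% Triton X-100 was preincubated with compounds for 15 min at room temperature. Nitrocefin was then added from an 800 uM solution, and hydrolysis was followed at 480 nm.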
FMDV inh: antivirals against foot and mouth disease virus | AID 1159524 | actives 1.2% (n = 410,000) | Potency, µM (doses to about 57.9 µM), for inactives: top-dose activity change, negative = inhibition, hits mostly inhibitors | FMDV antiviral cell-based qHTS; calls by dose curve; tested in HEK293T cells; note: read-out not given here; nearly all actives have a fitted effect of over 45% in size
Starred values were filed as active, the others as inactive. Unless noted, calls come from the whole dose curve; as a rule, active = well fitted curve in the direction sought with a large enough effect; inconclusive = small, poorly fitted or top-dose-only effect, or another doubt; inactive = no such curve, though single readings can be large; an effect the other way counts as inactive or inconclusive. Unless noted, % is set by controls: 0 for no effect and ±100 for the full control effect; potency is the fitted concentration of half-maximal effect.

What do the screens show for `COc1ccc(OCc2cccc(C(=O)NN)c2)cc1`?
Sm TGR inh: 0.1%; AmpC inh no detg: -57.9%; AMA1-RON2 inh: 35.3%; AmpC inh detg: -5.5%; FMDV inh: 8.91µM*

How did Cc1ccc(S(=O)(=O)CCC(=O)Nc2ccc3c(c2)OCO3)cc1 do in these assays?
Sm TGR inh: -2.0%; AmpC inh no detg: -18.2%; AMA1-RON2 inh: -7.4%; AmpC inh detg: -12.8%; FMDV inh: 21.2%

How did Cc1cccc(NC(=O)c2oc3ccccc3c2NC(=O)c2cc(=O)c3ccccc3o2)c1 do in these assays?
Sm TGR inh: 3.2%; AmpC inh detg: 11.2%; FMDV inh: -14.2%

Results for O=C(Nc1ccc([N+](=O)[O-])cc1O)Nc1ccccc1Br ?
FMDV inh: -6.0%

What do the screens show for `Cc1sc2nc3c4ccccc4c(NCc4ccco4)nn3c(=O)c2c1C`?
Sm TGR inh: 50.1µM*; AmpC inh no detg: -22.7%; AMA1-RON2 inh: -5.0%; AmpC inh detg: 1.5%; FMDV inh: 70.1%

What do the screens show for `Cc1ccccc1Nc1nc(N)nc(CSc2nc3ccccc3c(=O)n2C)n1`?
Sm TGR inh: 0.5%; AmpC inh no detg: -22.2%; AMA1-RON2 inh: 7.7%; AmpC inh detg: 0.9%; FMDV inh: 15.8µM*

What do the screens show for `COC(=O)C1=C(O)/C(=C\c2cc(C)n(-c3ccccc3C)c2C)N=C1C`?
Sm TGR inh: 25.1µM*; AmpC inh no detg: -29.3%; AMA1-RON2 inh: 7.1%; AmpC inh detg: -3.0%

What do the screens show for `O=C(Nc1ccc(C(=O)N2CCN(c3ccccn3)CC2)cc1)c1ccc(Br)o1`?
Sm TGR inh: 44.7µM*; AmpC inh no detg: -6.8%; AMA1-RON2 inh: -8.5%; AmpC inh detg: -2.6%; FMDV inh: -23.8%

How did O=C1c2ccccc2C(=O)c2c1cccc2N(CCO)CCO do in these assays?
Sm TGR inh: -8.5%; AmpC inh no detg: -13.2%; AMA1-RON2 inh: -22.2%; AmpC inh detg: -6.6%; FMDV inh: -8.6%

What do the screens show for `COc1ccc(-c2nnc(SCC(=O)Nc3ccc(C)c(Cl)c3)nc2-c2ccc(OC)c(OC)c2)cc1OC`?
Sm TGR inh: 0.2%; AmpC inh detg: 8.4%; FMDV inh: -22.1%

How did CCOc1cc(C2c3c(n[nH]c3C)C(=O)N2c2ccc(C)cc2)ccc1O (stereo not drawn) do in these assays?
Sm TGR inh: 17.8µM*; AmpC inh no detg: inconclusive; AMA1-RON2 inh: -10.5%; AmpC inh detg: -10.2%; FMDV inh: 22.8%

How did CC(/C=C\C=C\c1ccccc1)=N\NC(=O)c1cncc(Br)c1 do in these assays?
Sm TGR inh: 39.8µM*; AmpC inh no detg: -33.3%; AMA1-RON2 inh: 112.5%; AmpC inh detg: 5.5%; FMDV inh: 3.7%

What do the screens show for `COC(=O)C1=C(C(=O)OC)C2OC1c1cc3ccccc3cc12`?
AMA1-RON2 inh: 3.8%; FMDV inh: 28.2µM*

Results for Cc1ccccc1NC(=O)CCN1C(=O)c2ccccc2Sc2ncccc21 ?
Sm TGR inh: -34.7%; AmpC inh detg: inconclusive; FMDV inh: 3.5%

Results for COc1cc(NC(=O)CN2C(=O)CN(C)C(=O)c3ccccc32)cc(OC)c1OC ?
Sm TGR inh: -2.3%; AmpC inh detg: -9.3%; FMDV inh: 4.7%

Results for Cc1cn2c(=O)cc(COC(=O)COc3ccccc3C)nc2s1 ?
Sm TGR inh: 3.1%; AmpC inh detg: 18.0%; FMDV inh: -17.9%

Results for Cc1ccc(/C=C2/C(=O)N(c3ccccc3)C(=S)N2C)o1 ?
Sm TGR inh: 22.4µM*; AmpC inh no detg: -57.9%; AMA1-RON2 inh: -1.4%; AmpC inh detg: -1.7%; FMDV inh: 3.9%

Results for C#CC[N+](C)(C)CCCCCCCCCC ?
Sm TGR inh: 3.1%; AmpC inh no detg: 14.1%; AMA1-RON2 inh: 5.3%; AmpC inh detg: -5.1%; FMDV inh: 0.0%

Results for CCC(C)(C)c1ccc(OCCCC[n+]2cccc(C)c2)c(C(C)(C)CC)c1 ?
Sm TGR inh: 2.7%; AmpC inh no detg: 126.6%; AMA1-RON2 inh: 15.3%; AmpC inh detg: 4.7%; FMDV inh: 31.6µM*

How did COc1ccc(CNS(=O)(=O)c2cnc(N)nc2)c(OC)c1 do in these assays?
Sm TGR inh: inconclusive; AmpC inh detg: 8.4%; FMDV inh: -8.9%

What do the screens show for `N#C/C(=C/c1ccc(N2CCCCC2)cc1)c1cccc(F)c1`?
Sm TGR inh: 0.8%; AmpC inh no detg: -20.3%; AMA1-RON2 inh: 15.8µM*; AmpC inh detg: inconclusive; FMDV inh: 17.6%

Results for Cc1c(C(=O)Nc2ccncc2)sc2nc(-c3ccccc3)cn12 ?
Sm TGR inh: -2.1%; AmpC inh no detg: 15.8%; AMA1-RON2 inh: 14.7%; AmpC inh detg: inconclusive; FMDV inh: 20µM*

Results for CCOC(=O)[C@]12Cc3cc(OC)ccc3[C@H]1N(CCC(=O)OC)C(=O)c1cc(OC)ccc12 ?
AMA1-RON2 inh: -4.9%; FMDV inh: 20µM*

How did CN(c1ccc(OCC(=O)Nc2nc(-c3ccccc3)cs2)cc1)S(=O)(=O)c1ccc(F)cc1 do in these assays?
Sm TGR inh: -4.2%; AmpC inh no detg: -17.3%; AMA1-RON2 inh: -4.9%; AmpC inh detg: -1.1%; FMDV inh: inconclusive

How did CC(=O)c1cccc(N(C(=O)CNC(=O)c2ccco2)C(C(=O)NC2CCCC2)c2ccc(C)o2)c1 (stereo not drawn) do in these assays?
Sm TGR inh: 3.5%; AmpC inh no detg: -0.7%; AMA1-RON2 inh: -13.5%; AmpC inh detg: 1.0%; FMDV inh: 1.78µM*

What do the screens show for `CC(C)(C)n1cc(C(=O)c2ccc3ccccc3c2O)cn1`?
Sm TGR inh: -0.5%; AmpC inh no detg: -12.9%; AMA1-RON2 inh: -2.0%; AmpC inh detg: 12.5%; FMDV inh: 15.8µM*

How did CCCCNC(=O)/C(=C\c1ccc([N+](=O)[O-])o1)NC(=O)c1ccccc1 do in these assays?
Sm TGR inh: 44.7µM*; AmpC inh no detg: 11.6%; AMA1-RON2 inh: -5.9%; AmpC inh detg: 1.7%; FMDV inh: -7.5%

Results for CC1CCN(S(=O)(=O)c2ccc3c(c2)CCN3)CC1 ?
Sm TGR inh: -1.7%; AmpC inh detg: -3.3%; FMDV inh: 38.5%

Results for O=C(O)c1[nH]c2ccc(Cl)cc2c1CC(=O)N1CCN(C(=O)c2ccco2)CC1 ?
Sm TGR inh: 22.4µM*; AmpC inh no detg: -26.4%; AMA1-RON2 inh: -2.2%; AmpC inh detg: -13.1%; FMDV inh: 0.0%

How did COc1cccc(-n2c(SC)nnc2C2CCN(Cc3cccc(OC)c3O)CC2)c1 do in these assays?
FMDV inh: -17.1%

Results for COc1ccc(/C=N/OCC(=O)Nc2cc(C)on2)cc1OC ?
Sm TGR inh: 1.8%; AmpC inh no detg: -14.4%; AMA1-RON2 inh: 10.8%; AmpC inh detg: -0.3%; FMDV inh: -13.2%

Results for CCc1ccccc1NC(=O)c1ccc(-n2c(C)ccc2C)cc1 ?
Sm TGR inh: inconclusive; AmpC inh no detg: -15.1%; AMA1-RON2 inh: 12.7%; AmpC inh detg: 1.9%; FMDV inh: -2.6%
